# In the supplement of paper PMC9135407:
# Values joined by “and” are separate entries in the source; they are usually repeats but may differ in a detail not shown here. Identical values can stand only once. Counter-ions that a name gives are not always drawn. In all, about 5,800 compounds went through this assay and about 620 (11%) showed activity. The entries come from a sample that favours actives as a whole. Values without a mark were called inactive.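 How the source made its calls: active = score above a cut-off or among the top three wells of a plate; in these data no inactive exceeds 0.85.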
# Tested on: primary human hepatic stellate cells (donor 1)
# Experiment: scaled lipid accumulation score (0 = DMSO-like, 1 = nortriptyline-like); higher = stronger HSC inactivation (lipid re-accumulation), active = hit call of the paper
# Details: 48 h
# [1] = library stock concentration: 10 mM
# [2] = library stock concentration: 3.33 mM
# [3] = library stock concentration: 1 mM
compound,measurement,setting,value
CC(Cc1ccccc1)(NC(=O)CN)c1ccccc1 (centres undefined) [Remacemide hydrochloride],scaled lipid accumulation score,[1],0.479
CC(Cc1ccccc1)(NC(=O)CN)c1ccccc1 (racemic),scaled lipid accumulation score,[1],0.922 (active)
CC(N)(Cc1ccc(O)cc1)C(=O)O (racemic) [DL-alpha-Methyl-p-tyrosine],scaled lipid accumulation score,[1],0.213
COc1ccc(-c2cc(=O)c3c(O)c(OC)c(OC)cc3o2)cc1O [Eupatorin],scaled lipid accumulation score,[1],0.725
CC(C)Cn1c(=O)n(C)c(=O)c2nc[nH]c21 [Isobutylmethylxanthine],scaled lipid accumulation score,library stock concentration: 9 mM,≤ 0
O=C[C@H](O)[C@@H](O)[C@H](O)CO [Xylose],scaled lipid accumulation score,[2],≤ 0
same,scaled lipid accumulation score,[1],0.028
CN1CC2c3ccccc3Oc3ccc(Cl)cc3C2C1 (centres undefined) [Asenapine maleate],scaled lipid accumulation score,[1],0.772
CN1CCN(C2=Nc3ccccc3Oc3ccc(Cl)cc32)CC1,scaled lipid accumulation score,[1],0.608
CN1CCN(C2=Nc3ccccc3Oc3ccc(Cl)cc32)CC1 [Loxapine Succinate],scaled lipid accumulation score,[2],≤ 0
same,scaled lipid accumulation score,[1],0.493
CN1CC2c3ccccc3Oc3ccc(Cl)cc3C2C1 (centres undefined) [Asenapine],scaled lipid accumulation score,[2],0.156
same,scaled lipid accumulation score,[1],0.752
CN1CCN(C2=Nc3ccccc3Oc3ccc(Cl)cc32)CC1 [Loxapine succinate],scaled lipid accumulation score,,0.3
same,scaled lipid accumulation score,library stock concentration: 4.5 mM,0.253
same,scaled lipid accumulation score,[1],0.708 and 0.486
CN1CCN(C2=Cc3ccccc3Oc3ccc(Cl)cc32)CC1.O=C(O)/C=C/C(=O)O,scaled lipid accumulation score,[1],1.01 (active)
CNc1nc(Nc2cnn(C3CCN(C4COC4)CC3F)c2Cl)ncc1C(F)(F)F (centres undefined),scaled lipid accumulation score,[2],≤ -0.009
same,scaled lipid accumulation score,[1],≤ 0
CCCCC(C)(O)CC=CC1C(O)CC(=O)C1CCCCCCC(=O)OC (centres undefined) [8-iso Misoprostol],scaled lipid accumulation score,[3],≤ 0
CN1CCN(c2nc3cc(C(F)(F)F)ccc3n3cccc23)CC1.O=C(O)/C=C\C(=O)O [listing 1 of 2 here],scaled lipid accumulation score,[1],0.974 (active)
CN1CCN(c2nc3cc(C(F)(F)F)ccc3n3cccc23)CC1.O=C(O)/C=C\C(=O)O [listing 2 of 2 here],scaled lipid accumulation score,[1],1.15 (active)
CCc1cncnc1N1CCN(Cc2nc3ccc(C(F)(F)F)cc3[nH]2)CC1,scaled lipid accumulation score,library stock concentration: 80 uM,≤ 0
same,scaled lipid accumulation score,library stock concentration: 400 uM,≤ 0
same,scaled lipid accumulation score,library stock concentration: 2 mM,≤ 0
same,scaled lipid accumulation score,[2],≤ 0
same,scaled lipid accumulation score,[1],0.077 and 0.419 and ≤ 0
CCCCC/C=C\C[C@@H](O)/C=C/c1cccc(C[C@@H](O)CCCCO)n1,scaled lipid accumulation score,library stock concentration: 100 uM,≤ -0.021
CCNC(=O)CCC/C=C\C[C@@H]1[C@@H](CC[C@@H](O)CCc2ccccc2)[C@H](O)C[C@@H]1O [Latanoprost ethyl amide],scaled lipid accumulation score,[3],≤ 0
